Assay results taken from PubChem BioAssay (NCATS).
Results filed as inconclusive are left out. Active and inactive are the calls of the source. Calls come from the whole dose curve; as a rule, active = well fitted inhibition curve with a large enough effect; inconclusive = small, poorly fitted or top-dose-only effect; inactive = flat fitted curve, though single readings scatter.

Tested on: ICS
Assay: qHTS profiling for inhibitors of Plasmodium falciparum proliferation (AID 504749); note: nearly all actives have a fitted effect of over 60% in size
Conditions: P. falciparum in erythrocytes, SYBR Green DNA, 72 h; series mostly up to 28.7 µM
In short: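 SYBR Green fluorescence (ex 485 nm, em 535 nm) reports parasite DNA after 72 h compound exposure of infected red cells at 0.3% parasitemia, 2.5% hematocrit; signal normalized to 0.29 uM artemisinin and vehicle wells.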
Potency is the fitted concentration of half-maximal effect.

SMILES	Potency
O=C(CN1CCN(Cc2ccc3c(c2)OCO3)CC1)N1c2ccccc2Sc2ccccc21	10 µM (active)
CN1CCC[C@@H]1CCO[C@](C)(c1ccccc1)c1ccc(Cl)cc1	10 µM (active)
CC(C)(C)CC(C)(C)c1ccc(O)c(-n2nc3ccccc3n2)c1	5.01 µM (active)
Cc1ccc2c(Br)cc(Br)c(O)c2n1	11.2 µM (active)
CCCCCN=C(N)N/N=C/c1c[nH]c2ccc(OC)cc12	1.26 µM (active)
O=C(NC1CCN(CCc2c[nH]c3ccccc23)CC1)c1ccccc1	8.91 µM (active)
Cc1ncc(CO)c(C=O)c1O	inactive
O=C(O)CCc1nc2ccccc2[nH]1	inactive
O=S(c1cc(Cl)cc(Cl)c1O)c1cc(Cl)cc(Cl)c1O	inactive
CN1CCN(C2=Nc3ccccc3Sc3ccc(Cl)cc32)CC1	11.2 µM (active)
CN1CCc2cccc3c2[C@H]1Cc1ccc(O)c(O)c1-3	2.82 µM (active)
NC(N)=NN=C(/C=C/c1ccc([N+](=O)[O-])o1)/C=C/c1ccc([N+](=O)[O-])o1	2 µM (active)
CC(C)(Cc1c[nH]c2ccccc12)NCC(O)COc1ccccc1C#N (stereo not drawn)	11.2 µM (active)
CNCCCCOc1ccccc1Cc1ccccc1	11.2 µM (active)
Clc1cccc(C(c2ccc3nc[nH]c3c2)n2ccnc2)c1 (stereo not drawn)	5.62 µM (active)
O=C(CCN1CCN2CCCC2C1)N1c2ccccc2Sc2ccc(Cl)cc21 (stereo not drawn)	5.01 µM (active)
Oc1c(Cl)cc(Cl)c(Cl)c1Cc1c(O)c(Cl)cc(Cl)c1Cl	7.08 µM (active)
COc1ccccc1N1CCN(CCCCNC(=O)c2ccc(-c3ccc(C(C)=O)cc3)cc2)CC1	14.1 µM (active)
